Target: CD27
Test: pooled miR-30 sensor sort-seq; sequence = guide strand
Conditions: shRNA

Sequence	sensor-assay potency score (higher = more potent)
AAGGATGCGAATAAAATCGGAG	-0.423
TGGAAGAGGATCACACTCGGTG	-0.658
TAAAATCGGAGCTGCACAGGGA	0.114
TATATTTCCTTCGTTGATGGAG	-0.211
TGTAACGACAAGGCTCTGCAGG	-0.28
AAAACAAGGAACATTCCAGAGA	-0.821

Target: CD300E
Test: as above
Conditions: shRNA

Sequence	sensor-assay potency score (higher = more potent)
TTGGTCTCCACAATGCTCTCAC	0.408
ATCATCTTCATTGAGGTTCTGC	0.407
TTGTACATGCTCTCATACTGAC	-0.406
TGAATTTTGGGTCAACACCTCC	-1.03
TTTGGGTCAACACCTCCCCGGT	-1.29
TCACATGACGTGTCGTACTGTC	0.205
TTGGGGTTGTAATTGCTGGGGA	-0.0469
TTTTGGGTCAACACCTCCCCGG	-0.887
ACTGTCTGAATTTTGCACCAGT	-0.28
TGGTCTCTGATGGACACGCGGC	-1.67
ATACTGACACCACACTGTCAGA	-1.71
ATGACGTGTCGTACTGTCCTCG	-0.632

Target: CD300LG
Test: as above
Conditions: shRNA

Sequence	sensor-assay potency score (higher = more potent)
TCCTGCACCAGTACTTCCGGTG	-1.28
TAGATGGTGCCAGAGCAGCGAG	-1.7
TTCCTGCACCAGTACTTCCGGT	-1.16
TTCTTCTTCTGCATAGATGGTG	-0.287
TTCTACTTTTCTCTCTAGCCAC	-0.61
TCTTCTTCTGCATAGATGGTGC	-0.808
TCTGTGTTAGACACCTACGTGC	0.23
TATCCCTGCAATGTGCACCTGA	0.23
TTCCCTGTAGGTGCACTGCAGG	-0.985
TTGGTGTCGCAGACAGAGCAGA	-1.29
TTTTCTTCATCATTTTTCCAAA	-1.26
TCTTCTGCATAGATGGTGCCAG	-0.529

Target: CD320
Test: as above
Conditions: shRNA

Sequence	sensor-assay potency score (higher = more potent)
TTCTGTTCTGACAGCAGCAGGG	-0.457
TCGCTGCAGTCCAAGTCCCTGT	-1.39
TCTCATTGGTTCCACAGCCGAG	-1.57
ATGCAGTCATCGCTCAGCGTGC	-1.64
AATGCAGTCATCGCTCAGCGTG	-1.16
TCTGTTCTGACAGCAGCAGGGA	-0.673
TCCACAGCCGAGCTCGTCGCTG	-1.78
TTGCACTGAGCACCGCAGCAGC	-1.06
TTCCGGGAGGATCTCATTGGTT	-1.44
TAGTCCGAGGCCGAGCAGCAGC	-1.57

Reference: the OligoGym collection
